Conditions in all cases: mRNA level, 48 h; actives raise or lower the signal
Read-out in one test: MYC, MYC (gene 4609)
Kind of test: LTEA_HepaRG_MYC: Life Technologies and Expression Analysis (LTEA) Assay for MYC using HepaRG (AID 2283518). In outline:
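Differentiated human HepaRG cells, plated 48 h then switched to serum-free induction medium, were exposed in duplicate for 48 h to 8-point half-log series up to 100 uM in 0.5% DMSO. MYC mRNA measured by qRT-PCR, normalized to ACTB/GAPDH/POLR2A.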

Read-out in test [1]: matrix metalloproteinase-3 (MMP3), MMP3 (gene 4314)
Kind of test: LTEA_HepaRG_MMP3: Life Technologies and Expression Analysis (LTEA) Assay for matrix metalloproteinase-3 (MMP3) using HepaRG (AID 2283519). In outline:
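Human liver HepaRG cultures received chemicals (top concentration 100 uM, 0.5% DMSO) for 48 h in duplicate. MMP3 mRNA induction or loss was then assessed via TaqMan qRT-PCR with housekeeping-gene normalisation.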

Read-out in test [2]: Paternally Expressed 10 (PEG10), PEG10 (gene 23089)
Kind of test: LTEA_HepaRG_PEG10: Life Technologies and Expression Analysis (LTEA) Assay for Paternally Expressed 10 (PEG10) using HepaRG (AID 2283520).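 For AC50: PEG10 transcript by qRT-PCR normalised to ACTB GAPDH and POLR2A.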 An outline of the steps: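 qRT-PCR read-out: PEG10 mRNA normalised to three housekeeping genes, fitted bidirectionally against 0.5% DMSO vehicle. HepaRG cells received test chemicals for 48 h in serum-free induction medium, 8 points, top 100 uM, half-log steps.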

Read-out in test [3]: Protein phosphatase 2A (PPP2R4), PTPA (gene 5524)
In words: LTEA_HepaRG_PPP2R4: Life Technologies and Expression Analysis (LTEA) Assay for Protein phosphatase 2A (PPP2R4) using HepaRG (AID 2283522). In outline:
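HepaRG, 48 h exposure, 8-pt half-log series from 100 uM, 0.5% DMSO vehicle, duplicates. Readout: PPP2R4 mRNA, Fluidigm qRT-PCR, housekeeping-normalized. Bidirectional curve fit vs DMSO baseline.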

Read-out in test [4]: Phosphatase and tensin (PTEN), PTEN (gene 5728)
Kind of test: LTEA_HepaRG_PTEN: Life Technologies and Expression Analysis (LTEA) Assay for Phosphatase and tensin (PTEN) using HepaRG (AID 2283523). In outline:
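Expression of PTEN is quantified in the human liver line HepaRG following two days of dosing (top concentration 100 uM, half-log dilutions, 0.5% DMSO). Values derive from bidirectional curve fitting relative to DMSO controls.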

Read-out in test [5]: solute carrier (SLC22A1), SLC22A1 (gene 6580)
Kind of test: LTEA_HepaRG_SLC22A1: Life Technologies and Expression Analysis (LTEA) Assay for solute carrier (SLC22A1) using HepaRG (AID 2283524). An outline of the steps:
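Transcript induction or suppression of SLC22A1 in human HepaRG cultures is scored after 48 h chemical treatment, with DMSO (0.5%) as baseline for bidirectional fitting. Concentrations span eight half-log points topping at 100 uM.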

Read-out in test [6]: Pyruvate Dehydrogenase Kinase 4 (PDK4), PDK4 (gene 5166)
In words: LTEA_HepaRG_PDK4: Life Technologies and Expression Analysis (LTEA) Assay for Pyruvate Dehydrogenase Kinase 4 (PDK4) using HepaRG (AID 2283525). An outline of the steps: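 Eight-point, half-log concentration series (max 100 uM, 0.5% DMSO) applied to differentiated HepaRG cells for 48 h in duplicate. Endpoint: PDK4 mRNA induction or repression by qRT-PCR against DMSO baseline.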

Read-out in test [7]: NAD(P)H dehydrogenase [quinone] 1 (NQO1), NQO1 (gene 1728)
Kind of test: LTEA_HepaRG_NQO1: Life Technologies and Expression Analysis (LTEA) Assay for NAD(P)H dehydrogenase [quinone] 1 (NQO1) using HepaRG (AID 2283526). In outline:
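qRT-PCR read-out (Fluidigm TaqMan), normalized to three housekeeping genes, after 48 h chemical exposure of HepaRG cells. Concentrations: eight points, top 100 uM, half-log steps, 0.5% DMSO vehicle. Gain or loss of signal fitted relative to DMSO.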

Read-out in test [8]: Nuclear factor erythroid 2-related factor 2 (Homo sapiens) (UniProt Q16236)
Kind of test: LTEA_HepaRG_NFE2L2: Life Technologies and Expression Analysis (LTEA) Assay for Nuclear factor erythroid 2-related factor 2 (NFE2L2) Transcription Factor using HepaRG (AID 2283527).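 Note: TaqMan qRT-PCR transcript level normalised to ACTB GAPDH and POLR2A housekeeping genes.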 In outline: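 Human liver HepaRG line treated in duplicate for 48 h with an eight-point series topping at 100 uM. Gene expression of NFE2L2 by qRT-PCR, bidirectionally fitted against the vehicle control.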

Read-out in test [9]: succinate dehydrogenase complex iron sulfur subunit B (SDHB), SDHB (gene 6390)
Kind of test: LTEA_HepaRG_SDHB: Life Technologies and Expression Analysis (LTEA) Assay for succinate dehydrogenase complex iron sulfur subunit B (SDHB) using HepaRG (AID 2283528). In outline: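 HepaRG cells (~100,000/well, plated 48 h) exposed in duplicate for 48 h in serum-free induction medium to 8-point half-log series from 100 uM in 0.5% DMSO; mRNA by qRT-PCR normalised to ACTB, GAPDH, POLR2A; bidirectional fit versus DMSO.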

Read-out in test [10]: Signal transducer and activator of transcription 3 (Homo sapiens) (UniProt P40763)
Kind of test: LTEA_HepaRG_STAT3: Life Technologies and Expression Analysis (LTEA) Assay for Signal transducer and activator of transcription (STAT3) using HepaRG (AID 2283529). In outline: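 In this transcriptional endpoint, HepaRG cultures receive test chemicals at up to 100 uM for 48 h, tested in duplicate. STAT3 mRNA is normalized to ACTB, GAPDH and POLR2A.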

Read-out in test [11]: solute carrier (SLCO1B1), SLCO1B1 (gene 10599)
In words: LTEA_HepaRG_SLCO1B1: Life Technologies and Expression Analysis (LTEA) Assay for solute carrier (SLCO1B1) using HepaRG (AID 2283530). In outline: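 Differentiated human HepaRG cells, plated 48 h, switched to serum-free induction medium and exposed in duplicate for 48 h to 8 half-log concentrations (top 100 uM) in 0.5% DMSO. SLCO1B1 mRNA by TaqMan qRT-PCR, normalized to ACTB/GAPDH/POLR2A.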

Read-out in test [12]: Transforming Growth Factor (TGFA), TGFA (gene 7039)
Kind of test: LTEA_HepaRG_TGFA: Life Technologies and Expression Analysis (LTEA) Assay for Transforming Growth Factor (TGFA) using HepaRG (AID 2283532). In outline: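 Gene expression of TGFA was quantified by qRT-PCR after human HepaRG cells were treated for 48 h with test chemicals (eight concentrations, highest 100 uM, 0.5% DMSO). Activity in either direction was fitted relative to DMSO.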

Read-out in test [13]: Transforming Growth Factor (TGFB1), TGFB1 (gene 7040)
Kind of test: LTEA_HepaRG_TGFB1: Life Technologies and Expression Analysis (LTEA) Assay for Transforming Growth Factor (TGFB1) Transporter using HepaRG (AID 2283533). An outline of the steps:
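Differentiated human HepaRG cells in serum-free induction medium were exposed in duplicate for 48 h to eight concentrations (top 100 uM, half-log steps, 0.5% DMSO). TGFB1 mRNA was quantified by qRT-PCR, normalized to ACTB, GAPDH, POLR2A, and fitted bidirectionally against DMSO.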

Read-out in a further test: TIMP1, TIMP1 (gene 7076)
Kind of test: LTEA_HepaRG_TIMP1: Life Technologies and Expression Analysis (LTEA) Assay for TIMP1 using HepaRG (AID 2283534).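 Note: TaqMan qRT-PCR signal normalized to ACTB GAPDH and POLR2A housekeeping genes.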 An outline of the steps: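 Differentiated human HepaRG cells in serum-free induction medium were exposed 48 h to chemicals (8 half-log concentrations, top 100 uM, 0.5% DMSO). TIMP1 mRNA was quantified by TaqMan qRT-PCR, normalized to ACTB/GAPDH/POLR2A; bidirectional fit versus DMSO.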

Read-out in test [14]: Tumor necrosis factor receptor 1 (TNFRSF1A), TNFRSF1A (gene 7132)
In words: LTEA_HepaRG_TNFRSF1A: Life Technologies and Expression Analysis (LTEA) Assay for Tumor necrosis factor receptor 1 (TNFRSF1A) using HepaRG (AID 2283535). In outline: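 Differentiated human HepaRG cells were exposed in duplicate for 48 h in serum-free induction medium to eight concentrations (top 100 uM, half-log steps, 0.5% DMSO). TNFRSF1A mRNA was quantified by qRT-PCR, normalized to ACTB, GAPDH and POLR2A, then fitted bidirectionally against DMSO.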

Read-out in test [15]: Thyroid Hormone Responsive (THRSP), THRSP (gene 7069)
Kind of test: LTEA_HepaRG_THRSP: Life Technologies and Expression Analysis (LTEA) Assay for Thyroid Hormone Responsive (THRSP) using HepaRG (AID 2283536). An outline of the steps:
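Cell model: human HepaRG, approx. 100,000 cells/well, 0.5% DMSO vehicle. Exposure lasts 48 h; phenobarbital 1 mM serves as induction positive control. Gene expression is measured by qRT-PCR against three endogenous control genes.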

Read-out in test [16]: UDP glucuronosyltransferase (UGT1A1), UGT1A1 (gene 54658)
Kind of test: LTEA_HepaRG_UGT1A1: Life Technologies and Expression Analysis (LTEA) Assay for UDP glucuronosyltransferase (UGT1A1) using HepaRG (AID 2283538). In outline:
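HepaRG, 48 h chemical exposure (top 100 uM, half-log 8-pt, 0.5% DMSO vehicle), duplicate wells; qRT-PCR (TaqMan, Fluidigm array) for UGT1A1 mRNA, housekeeping-normalized; bidirectional curve fit vs DMSO baseline.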

Read-out in test [17]: Nuclear factor NF-kappa-B p105 subunit (Homo sapiens) (UniProt P19838)
In words: LTEA_HepaRG_NFKB1: Life Technologies and Expression Analysis (LTEA) Assay for Nuclear Factor Kappa B Subunit 1 (NFKB1) using HepaRG (AID 2283521).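 Note: TaqMan qRT-PCR transcript normalised to ACTB GAPDH and POLR2A housekeeping genes.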 In outline: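 Differentiated human HepaRG cells in serum-free induction medium with 0.5% DMSO were exposed for 48 h to eight half-log concentrations, top 100 uM, in duplicate. NFKB1 mRNA measured by Fluidigm TaqMan qRT-PCR, normalised to ACTB, GAPDH and POLR2A; bidirectional fit versus DMSO.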

Read-out in test [18]: sulfotransferase 2A1 (SULT2A1), SULT2A1 (gene 6822)
In words: LTEA_HepaRG_SULT2A1: Life Technologies and Expression Analysis (LTEA) Assay for sulfotransferase 2A1 (SULT2A1) using HepaRG (AID 2283531). In outline:
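Differentiated human HepaRG cells in serum-free induction medium were exposed for 48 h to eight half-log concentrations (top 100 uM, 0.5% DMSO). SULT2A1 mRNA was measured by qRT-PCR, normalized to ACTB, GAPDH and POLR2A, and fitted bidirectionally against DMSO.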

Active and inactive are the calls of the source. Rule for the calls: active = hit-call score of the fitted dose curve at least 0.9, where 1 is the maximum; inactive = score below 0.9.

Chain of Signal transducer and activator of transcription 3 (Homo sapiens) (P40763 whole entry, looked up): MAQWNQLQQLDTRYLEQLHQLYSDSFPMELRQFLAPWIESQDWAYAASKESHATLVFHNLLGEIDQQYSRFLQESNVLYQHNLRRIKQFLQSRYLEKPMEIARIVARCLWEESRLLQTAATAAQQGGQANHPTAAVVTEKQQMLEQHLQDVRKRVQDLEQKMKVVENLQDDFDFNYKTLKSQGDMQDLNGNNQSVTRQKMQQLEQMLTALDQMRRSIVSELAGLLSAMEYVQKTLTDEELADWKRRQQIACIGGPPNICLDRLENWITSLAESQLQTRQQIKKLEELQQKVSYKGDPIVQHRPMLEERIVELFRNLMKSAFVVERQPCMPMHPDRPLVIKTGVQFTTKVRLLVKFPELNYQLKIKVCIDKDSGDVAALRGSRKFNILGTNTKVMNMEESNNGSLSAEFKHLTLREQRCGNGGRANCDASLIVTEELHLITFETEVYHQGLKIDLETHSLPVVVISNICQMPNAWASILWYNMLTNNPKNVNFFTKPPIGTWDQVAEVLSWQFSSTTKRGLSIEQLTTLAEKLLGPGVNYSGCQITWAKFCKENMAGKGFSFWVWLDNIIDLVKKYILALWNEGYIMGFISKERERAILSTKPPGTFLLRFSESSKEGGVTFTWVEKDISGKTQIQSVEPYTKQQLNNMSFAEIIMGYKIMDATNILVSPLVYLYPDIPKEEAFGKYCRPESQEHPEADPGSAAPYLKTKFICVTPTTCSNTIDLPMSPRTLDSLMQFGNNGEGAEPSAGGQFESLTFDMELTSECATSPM
Chain of Nuclear factor erythroid 2-related factor 2 (Homo sapiens) (Q16236 whole entry, looked up): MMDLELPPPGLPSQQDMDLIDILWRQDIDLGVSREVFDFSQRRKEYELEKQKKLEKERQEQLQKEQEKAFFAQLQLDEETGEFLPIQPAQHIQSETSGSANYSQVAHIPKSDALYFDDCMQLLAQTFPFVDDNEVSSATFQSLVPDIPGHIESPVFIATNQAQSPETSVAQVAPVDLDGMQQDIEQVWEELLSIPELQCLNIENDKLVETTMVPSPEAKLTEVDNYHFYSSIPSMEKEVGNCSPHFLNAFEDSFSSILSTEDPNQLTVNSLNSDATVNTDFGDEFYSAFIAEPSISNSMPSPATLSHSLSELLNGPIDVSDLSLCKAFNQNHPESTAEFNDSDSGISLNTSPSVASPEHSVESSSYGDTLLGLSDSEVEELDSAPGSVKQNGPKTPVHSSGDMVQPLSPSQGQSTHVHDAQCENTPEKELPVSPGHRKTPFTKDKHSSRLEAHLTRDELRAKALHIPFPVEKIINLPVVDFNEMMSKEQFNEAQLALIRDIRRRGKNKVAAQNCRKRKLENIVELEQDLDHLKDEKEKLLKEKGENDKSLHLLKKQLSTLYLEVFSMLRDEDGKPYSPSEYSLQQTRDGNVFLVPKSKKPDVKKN
Chain of Nuclear factor NF-kappa-B p105 subunit (Homo sapiens) (P19838 whole entry, looked up): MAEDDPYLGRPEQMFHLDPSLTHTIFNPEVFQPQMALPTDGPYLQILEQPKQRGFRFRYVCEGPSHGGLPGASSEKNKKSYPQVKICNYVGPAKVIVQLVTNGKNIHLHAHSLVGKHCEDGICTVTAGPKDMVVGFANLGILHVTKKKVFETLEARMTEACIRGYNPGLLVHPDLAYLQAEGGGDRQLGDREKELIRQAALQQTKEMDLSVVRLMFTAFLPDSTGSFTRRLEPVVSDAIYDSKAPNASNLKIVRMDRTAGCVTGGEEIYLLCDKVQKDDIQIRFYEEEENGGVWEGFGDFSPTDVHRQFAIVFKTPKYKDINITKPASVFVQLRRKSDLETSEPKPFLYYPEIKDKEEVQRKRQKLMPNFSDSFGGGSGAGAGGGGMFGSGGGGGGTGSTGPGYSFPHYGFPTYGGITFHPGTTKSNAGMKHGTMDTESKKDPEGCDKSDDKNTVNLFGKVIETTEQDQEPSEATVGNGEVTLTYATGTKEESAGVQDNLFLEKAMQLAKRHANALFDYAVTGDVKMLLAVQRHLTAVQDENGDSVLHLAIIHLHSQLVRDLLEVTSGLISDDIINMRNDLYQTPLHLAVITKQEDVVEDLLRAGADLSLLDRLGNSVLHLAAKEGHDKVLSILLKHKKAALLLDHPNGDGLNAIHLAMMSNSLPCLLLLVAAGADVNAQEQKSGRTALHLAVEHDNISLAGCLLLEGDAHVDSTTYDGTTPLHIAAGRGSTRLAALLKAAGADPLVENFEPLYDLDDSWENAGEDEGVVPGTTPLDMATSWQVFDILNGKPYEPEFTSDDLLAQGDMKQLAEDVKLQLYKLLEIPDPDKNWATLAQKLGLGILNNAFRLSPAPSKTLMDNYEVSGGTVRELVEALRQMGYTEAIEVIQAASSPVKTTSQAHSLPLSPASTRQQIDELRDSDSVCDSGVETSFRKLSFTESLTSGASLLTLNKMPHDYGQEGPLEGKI

On to `C=CN1CCCC1=O`, for which the outcome was “inactive” in the test with MYC, MYC (gene 4609); “inactive” in test [1]; “inactive” in test [2]; “inactive” in test [3]; “inactive” in test [4]; “inactive” in test [5]. Also, the call in test [6], in test [7], in [8], in test [9], in test [10] and in [11] was inactive. Besides, the outcome was “inactive” in test [12]; “inactive” in test [13]; “inactive” in the test with TIMP1, TIMP1 (gene 7076); “inactive” in test [14]; “inactive” in test [15].
The AC50 is the midpoint of the concentration-response curve, whichever way the signal moves. Consider `CCOc1ccc2[nH]cc(C(=O)NCc3ccccc3)c(=O)c2n1`, for which the outcome with MYC, MYC (gene 4609) was “inactive”; in test [1], “inactive”; in test [3], “inactive”; in test [4] it was “inactive”; in test [5] it was “inactive”; in test [6], “inactive”. Besides, the call in test [7], in test [8], in test [9], in [10], in [11] and in [12] was inactive. The outcome is “inactive” in test [13]; “inactive” with TIMP1, TIMP1 (gene 7076); “inactive” in test [14]; “inactive” in test [15]; “inactive” in test [16]. In test [2], the AC50 is 50 µM (active).
Regarding `OCCNCCO`, the outcome with MYC, MYC (gene 4609) was “inactive”; in test [1], “inactive”; in test [2], “inactive”; in [3], “inactive”; in [4], “inactive”; in [8], “inactive”. In addition, the outcome in test [9] was “inactive”; in [10] it was “inactive”; in test [11], “inactive”; in [12] it was “inactive”; in test [13] it was “inactive”; with TIMP1, TIMP1 (gene 7076), “inactive”. Besides, the compound was classed as inactive in test [14] and in test [15]. The AC50 in test [5] was 50 µM (active); in test [16] it was 9.92 µM (active).
In the case of `C[C@@H](Oc1ccc(CNC(=O)c2cccnc2Oc2ccc3c(c2)OCO3)c(F)c1)C(=O)O`, the outcome with MYC, MYC (gene 4609) was “inactive”; in test [2] it was “inactive”; in test [17], “inactive”; in [3], “inactive”; in test [4], “inactive”; in test [5], “inactive”. Moreover, the outcome in [7], in test [8], in test [9], in test [10], in test [11] and in test [18] was inactive. Moreover, the outcome in test [12] was “inactive”; in test [13], “inactive”; with TIMP1, TIMP1 (gene 7076), “inactive”; in [14], “inactive”; in [15] it was “inactive”.

The values are drawn from PubChem BioAssay (EPA / NIEHS).
